Measurements as given in PubChem BioAssay (Tox21).
“And” between values parts separate entries of the source, which are not always exact repeats. Equal entries are not always repeated. Inconclusive results are not listed. Entries that show only a call come without a potency. Some compounds were tested as several samples or in several runs, with calls that do not always agree. The source made the active and inactive calls. Calls come from the whole dose curve; as a rule, active = well fitted curve in the direction sought with a large enough effect in the repeat runs; inconclusive = weak or mixed curves; inactive = no such curve, though single readings can be large; an effect the other way counts as inactive or inconclusive.

Assay: qHTS assay to identify small molecule agonists of the RXR signaling pathway - cell viability counter screen (AID 1159529); note: nearly all actives have a fitted effect of over 50% in size; note: potency is the fitted concentration of half-maximal effect
Conditions: RXR-alpha-bla HEK293T viability, CellTiter-Glo, 16 h; series mostly up to 76.8 µM
Outline: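 HEK 293T RXRa-bla cells, 2% CS-FBS; 5 h settle; cpd 16 h 37 C, 5% CO2; CellTiter-Glo 30 min RT, luminescence. Tetraoctyl ammonium bromide as positive control.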

SMILES | Potency
Nc1cccc(C(F)(F)F)c1 | inactive
CO[Si](CCCNCCN)(OC)OC | inactive
CC(COCC(C)OC(=O)c1ccccc1)OC(=O)c1ccccc1 (centres undefined) | inactive
C=C(C)CC(C)(C)C | inactive
CC(=O)OC[C@H]1O[C@@](COC(C)=O)(O[C@H]2O[C@H](COC(C)=O)[C@@H](OC(C)=O)[C@H](OC(C)=O)[C@H]2OC(C)=O)[C@@H](OC(C)=O)[C@@H]1OC(C)=O | inactive
Nc1cccc(N)n1 | inactive
Cc1cc(C)c(O)c(C)c1 | inactive
NC1CCCCC1N (centres undefined) | inactive
OCCOCCOCCOCCOCCO | inactive
NC(=O)NC(N)=O | inactive
COC(=O)CCCCC(=O)OC | inactive
OC[C@H]1O[C@@H](Oc2ccc(O)cc2)[C@H](O)[C@@H](O)[C@@H]1O | inactive
Oc1ccc(Cc2ccccc2O)cc1 | inactive
C[n+]1ccn(CCO)c1 | inactive
CN=C(NC#N)NCCSCc1nc[nH]c1C | inactive
Brc1ccc(Oc2ccc(Br)cc2)cc1 | inactive
CCCCCNCCCCC | inactive
CN1Cc2c(N)cccc2C(c2ccccc2)C1 (centres undefined) | inactive
CC/C(C)=N/O | inactive

SMILES | Potency
CCCOC(=O)NCCCN(C)C | inactive
OC1CCCCC1 | inactive
C[Si](C)(C)N[Si](C)(C)C | inactive
Nc1nc(N)c2nc(-c3ccccc3)c(N)nc2n1 | inactive
CCCCCCCCO | inactive
N#CCC(=O)O | inactive
CN1CCCC1=O | inactive
OCC(O)CS (centres undefined) | inactive
O=[N+]([O-])c1ccccc1C(F)(F)F | inactive
CC(C=O)Cc1ccc(C(C)(C)C)cc1 (centres undefined) | inactive
CC1=CC(=O)CC(C)(C)C1 | 25.3 µM (active) and inactive
Cc1ccncc1 | inactive
CC(CN1c2ccccc2Sc2ccccc21)N(C)C (centres undefined) | 55.5 µM (active) and inactive
CCCCCCCCC(=O)O | inactive
CC(=O)C(C)C | inactive
Cc1cc(CC(=O)O)n(C)c1C(=O)c1ccc(Cl)cc1 | inactive
Cc1ccc(C)c(S(=O)(=O)O)c1 | inactive
C=C(CC(=O)O)C(=O)O | inactive
O=c1n(CCCN2CCN(c3cccc(Cl)c3)CC2)nc2ccccn12 | inactive

Assay: qHTS assay to identify small molecule antagonists of the retinoid acid receptor (RAR) signaling pathway - cell viability counter screen (AID 1159551); note: nearly all actives have a fitted effect of over 35% in size
Conditions: C3RL4 cells viability, ATP luminescence (CellTiter-Glo), 6 h; series mostly up to 92.4 µM
Outline: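 Cells (C3RL4) are plated, incubated overnight, dosed with compound in DMSO, then given retinol at 1 uM final. After 6 h at 37 C, CellTiter-Glo is added and luminescence read following 30 min at room temperature.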

SMILES | Potency
Nc1cccc(C(F)(F)F)c1 | inactive
CO[Si](CCCNCCN)(OC)OC | inactive
CC(COCC(C)OC(=O)c1ccccc1)OC(=O)c1ccccc1 (centres undefined) | inactive
C=C(C)CC(C)(C)C | inactive
CC(=O)OC[C@H]1O[C@@](COC(C)=O)(O[C@H]2O[C@H](COC(C)=O)[C@@H](OC(C)=O)[C@H](OC(C)=O)[C@H]2OC(C)=O)[C@@H](OC(C)=O)[C@@H]1OC(C)=O | inactive
Nc1cccc(N)n1 | inactive
Cc1cc(C)c(O)c(C)c1 | inactive
NC1CCCCC1N (centres undefined) | inactive
OCCOCCOCCOCCOCCO | inactive
NC(=O)NC(N)=O | inactive
COC(=O)CCCCC(=O)OC | inactive
OC[C@H]1O[C@@H](Oc2ccc(O)cc2)[C@H](O)[C@@H](O)[C@@H]1O | inactive
Oc1ccc(Cc2ccccc2O)cc1 | inactive
C[n+]1ccn(CCO)c1 | inactive
CN=C(NC#N)NCCSCc1nc[nH]c1C | inactive
Brc1ccc(Oc2ccc(Br)cc2)cc1 | inactive
CCCCCNCCCCC | inactive
CN1Cc2c(N)cccc2C(c2ccccc2)C1 (centres undefined) | inactive
CC/C(C)=N/O | inactive

SMILES | Potency
CCCOC(=O)NCCCN(C)C | inactive
OC1CCCCC1 | inactive
C[Si](C)(C)N[Si](C)(C)C | inactive
Nc1nc(N)c2nc(-c3ccccc3)c(N)nc2n1 | inactive
CCCCCCCCO | inactive
N#CCC(=O)O | inactive
CN1CCCC1=O | inactive
OCC(O)CS (centres undefined) | inactive
O=[N+]([O-])c1ccccc1C(F)(F)F | inactive
CC(C=O)Cc1ccc(C(C)(C)C)cc1 (centres undefined) | inactive
CC1=CC(=O)CC(C)(C)C1 | inactive
Cc1ccncc1 | inactive
CC(CN1c2ccccc2Sc2ccccc21)N(C)C (centres undefined) | inactive
CCCCCCCCC(=O)O | inactive
CC(=O)C(C)C | inactive
Cc1cc(CC(=O)O)n(C)c1C(=O)c1ccc(Cl)cc1 | inactive
Cc1ccc(C)c(S(=O)(=O)O)c1 | inactive
C=C(CC(=O)O)C(=O)O | inactive
O=c1n(CCCN2CCN(c3cccc(Cl)c3)CC2)nc2ccccn12 | inactive

Assay: qHTS assay to identify small molecule antagonists of the retinoic acid receptor (RAR) signaling pathway (AID 1159552; note: nearly all actives have a fitted effect of over 50% in size; note: potency is the fitted concentration of half-maximal effect)
Conditions: C3RL4 RARE luciferase reporter, retinol-stimulated, 6 h; series mostly up to 92.4 µM
Outline: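 Cells of the C3RL4 line were seeded, incubated overnight, then dosed with compounds in DMSO followed immediately by retinol (1 uM final). Six hours later luciferase detection reagent went in; signal was measured after 30 min at RT.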

SMILES | Potency
Nc1cccc(C(F)(F)F)c1 | inactive
CO[Si](CCCNCCN)(OC)OC | inactive
CC(COCC(C)OC(=O)c1ccccc1)OC(=O)c1ccccc1 (centres undefined) | inactive
C=C(C)CC(C)(C)C | inactive
CC(=O)OC[C@H]1O[C@@](COC(C)=O)(O[C@H]2O[C@H](COC(C)=O)[C@@H](OC(C)=O)[C@H](OC(C)=O)[C@H]2OC(C)=O)[C@@H](OC(C)=O)[C@@H]1OC(C)=O | inactive
Nc1cccc(N)n1 | inactive
Cc1cc(C)c(O)c(C)c1 | inactive
NC1CCCCC1N (centres undefined) | inactive
OCCOCCOCCOCCOCCO | inactive
NC(=O)NC(N)=O | inactive
COC(=O)CCCCC(=O)OC | inactive
OC[C@H]1O[C@@H](Oc2ccc(O)cc2)[C@H](O)[C@@H](O)[C@@H]1O | inactive
Oc1ccc(Cc2ccccc2O)cc1 | inactive
C[n+]1ccn(CCO)c1 | inactive
CN=C(NC#N)NCCSCc1nc[nH]c1C | inactive
Brc1ccc(Oc2ccc(Br)cc2)cc1 | inactive
CCCCCNCCCCC | inactive
CN1Cc2c(N)cccc2C(c2ccccc2)C1 (centres undefined) | inactive
CC/C(C)=N/O | inactive

SMILES | Potency
CCCOC(=O)NCCCN(C)C | inactive
OC1CCCCC1 | inactive
C[Si](C)(C)N[Si](C)(C)C | inactive
Nc1nc(N)c2nc(-c3ccccc3)c(N)nc2n1 | inactive
CCCCCCCCO | inactive
N#CCC(=O)O | inactive
CN1CCCC1=O | inactive
OCC(O)CS (centres undefined) | inactive
O=[N+]([O-])c1ccccc1C(F)(F)F | inactive
CC(C=O)Cc1ccc(C(C)(C)C)cc1 (centres undefined) | inactive
CC1=CC(=O)CC(C)(C)C1 | 4.99 µM (active) and inactive
Cc1ccncc1 | inactive
CC(CN1c2ccccc2Sc2ccccc21)N(C)C (centres undefined) | 27.6 µM (active) and 48.6 µM (active) and 26.6 µM (active)
CCCCCCCCC(=O)O | inactive
CC(=O)C(C)C | inactive
Cc1cc(CC(=O)O)n(C)c1C(=O)c1ccc(Cl)cc1 | inactive
Cc1ccc(C)c(S(=O)(=O)O)c1 | inactive
C=C(CC(=O)O)C(=O)O | inactive
O=c1n(CCCN2CCN(c3cccc(Cl)c3)CC2)nc2ccccn12 | inactive
